The source of these data is PMC3218832.

Common to all, as to test: protein binding microarray; high values mean tight binding
Holding throughout (conditions): dsDNA, one strand shown

Assay [1] concerns the target RELARELA (p65 homodimer) (Homo sapiens, UniProt Q04206 1-307).
Assay [2] addresses p50p50 homodimer (Homo sapiens, UniProt P19838 7-356).
Assay [3] has as its target T1, p52p52 homodimer (Homo sapiens, UniProt Q00653 4-332).
T1 sequence: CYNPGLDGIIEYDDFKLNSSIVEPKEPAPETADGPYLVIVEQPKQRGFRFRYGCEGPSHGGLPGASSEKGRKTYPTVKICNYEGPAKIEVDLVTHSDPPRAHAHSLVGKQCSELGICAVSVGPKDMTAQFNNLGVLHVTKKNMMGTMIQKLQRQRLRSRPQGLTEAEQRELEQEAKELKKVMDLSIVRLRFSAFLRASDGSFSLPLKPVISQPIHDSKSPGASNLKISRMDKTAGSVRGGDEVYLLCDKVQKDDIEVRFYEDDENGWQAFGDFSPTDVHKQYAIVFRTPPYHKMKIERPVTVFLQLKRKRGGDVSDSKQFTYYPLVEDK

The target in assay [4] is RELA (p65) subunit of heterodimer;p50 subunit (Homo sapiens;Homo sapiens, UniProt Q04206;P19838 1-307;7-356).
The target of assay [5] is RELA (p65) subunit of heterodimer;p52 subunit (Homo sapiens;Homo sapiens, UniProt Q04206;Q00653 1-307;4-332).
In assay [6] the target is RELB subunit;p50 subunit (Homo sapiens;Homo sapiens, UniProt Q01201;P19838 120-401;7-356).
Assay [7] has as its target T2, RELB subunit;p52 subunit (Homo sapiens;Homo sapiens, UniProt Q01201;Q00653 120-401;4-332).
T2 sequence 1: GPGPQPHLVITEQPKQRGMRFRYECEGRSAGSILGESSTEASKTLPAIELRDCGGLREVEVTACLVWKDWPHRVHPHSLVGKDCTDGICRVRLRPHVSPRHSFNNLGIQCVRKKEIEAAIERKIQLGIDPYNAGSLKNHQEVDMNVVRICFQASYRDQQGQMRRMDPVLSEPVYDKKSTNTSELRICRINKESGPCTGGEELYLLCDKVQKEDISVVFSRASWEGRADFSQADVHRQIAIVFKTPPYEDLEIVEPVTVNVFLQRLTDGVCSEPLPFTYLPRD
T2 sequence 2: T1 sequence

The target of assay [8] is C-Rel subunit;p50 subunit (Homo sapiens;Homo sapiens, UniProt Q04864;P19838 1-285;7-356).
The target in assay [9] is T3, C-Rel subunit;p52 subunit (Homo sapiens;Homo sapiens, UniProt Q04864;Q00653 1-285;4-332).
T3 sequence 1: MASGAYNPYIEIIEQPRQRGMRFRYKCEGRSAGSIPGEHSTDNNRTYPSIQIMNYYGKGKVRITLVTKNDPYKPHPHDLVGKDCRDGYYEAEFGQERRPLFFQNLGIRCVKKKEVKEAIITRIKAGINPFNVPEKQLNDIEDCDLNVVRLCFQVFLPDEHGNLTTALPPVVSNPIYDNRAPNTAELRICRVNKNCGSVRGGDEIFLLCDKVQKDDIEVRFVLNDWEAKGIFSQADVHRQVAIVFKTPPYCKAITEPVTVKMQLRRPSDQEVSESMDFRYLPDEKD
T3 sequence 2: T1 sequence

Chain of RELA (p65) subunit of heterodimer;p50 subunit (Q04206 1-307, chain 1 of 2): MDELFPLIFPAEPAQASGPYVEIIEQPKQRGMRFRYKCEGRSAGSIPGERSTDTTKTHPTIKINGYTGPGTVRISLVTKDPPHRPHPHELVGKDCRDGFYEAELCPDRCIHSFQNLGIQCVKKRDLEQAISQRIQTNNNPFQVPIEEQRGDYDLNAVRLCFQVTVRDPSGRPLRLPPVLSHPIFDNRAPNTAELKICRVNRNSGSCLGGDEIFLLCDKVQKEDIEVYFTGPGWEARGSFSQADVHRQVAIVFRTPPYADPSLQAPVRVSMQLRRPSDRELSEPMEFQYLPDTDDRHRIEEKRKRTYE
Chain of RELA (p65) subunit of heterodimer;p50 subunit (P19838 7-356, chain 2 of 2): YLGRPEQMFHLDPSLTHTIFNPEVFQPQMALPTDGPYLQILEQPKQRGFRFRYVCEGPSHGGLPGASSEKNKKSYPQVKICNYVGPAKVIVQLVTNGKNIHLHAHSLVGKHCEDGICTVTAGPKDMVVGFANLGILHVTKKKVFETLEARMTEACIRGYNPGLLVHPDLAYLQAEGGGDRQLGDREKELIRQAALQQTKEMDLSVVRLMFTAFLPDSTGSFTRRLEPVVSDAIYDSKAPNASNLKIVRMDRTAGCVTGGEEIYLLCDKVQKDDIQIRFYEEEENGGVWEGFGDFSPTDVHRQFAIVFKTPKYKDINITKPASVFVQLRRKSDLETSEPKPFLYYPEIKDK
Chain of RELARELA (p65 homodimer) (Q04206 1-307): as the sequence (Q04206 1-307, chain 1 of 2) above
Chain of p50p50 homodimer (P19838 7-356): as the sequence (P19838 7-356, chain 2 of 2) above

With AGGATTTCCCT, the binding signal was found to be 1.99 z-score in assay [1]; 1.23 z-score in [2]; 2.18 z-score in assay [3]; 1.44 z-score in [4]; 1.61 z-score in assay [5]; 1.58 z-score in assay [6]. Besides, the values for the binding signal in assay [7], in assay [8] and in assay [9] were 1.91 z-score, 1.36 z-score and 1.67 z-score, respectively.
As to CGAAAGGCCCT, the binding signal in assay [1] is -0.835 z-score; in assay [2], -0.751 z-score; in assay [3], -0.447 z-score; in [4] it was -0.366 z-score; in assay [5], -0.217 z-score; in assay [6] it was -0.417 z-score. Besides, the binding signal in assay [7] was -0.6 z-score; in assay [8], -0.822 z-score; in assay [9], -0.62 z-score.
On to CGATGTACCCC, for which the binding signal in assay [1] was 0.132 z-score; in [2] it was 0 z-score; in assay [3], -0.0732 z-score; in assay [4], -0.125 z-score; in assay [5], 0.16 z-score; in [6], 0.299 z-score. In addition, the binding signal worked out at 0.491 z-score in assay [7], 0.113 z-score in [8] and 0.101 z-score in assay [9].
GAAGTACCCCC: the binding signal in assay [1] came out at 0.109 z-score; in [2] it was 1.25 z-score; in [3] it was 0.815 z-score; in [4], 1.31 z-score; in assay [5], 1.14 z-score; in [6], 1.27 z-score. Besides, the binding signal in assay [7] was determined as 1.33 z-score; in assay [8], 0.887 z-score; in [9] it was 0.946 z-score.
Regarding AAGTAAGTCCC, the binding signal in assay [1] was found to be 0.51 z-score; in assay [2], 1.02 z-score; in [3], 0.587 z-score; in assay [4], 0.837 z-score; in assay [5] it was 0.459 z-score; in [6], 1.1 z-score. In addition, the binding signal was found to be 0.647 z-score in assay [7], 0.768 z-score in [8] and 0.419 z-score in assay [9].
As to GGAGGATCCCC, the binding signal was 0.374 z-score in assay [1]; 1.03 z-score in assay [2]; 1.19 z-score in [3]; 1.54 z-score in [4]; 1.22 z-score in [5]; 1.27 z-score in assay [6]. The binding signal in [7] was 0.916 z-score; in assay [8], 1.15 z-score; in [9], 0.899 z-score.
As to AGAGAGGCCCC, the binding signal in assay [1] was -0.813 z-score; in [2] it was -0.259 z-score; in assay [3] it was -0.348 z-score; in [4], -0.461 z-score; in assay [5] it was -0.565 z-score; in assay [6], -0.342 z-score. Also, the binding signal is -0.35 z-score in [7], -0.436 z-score in assay [8] and -0.513 z-score in [9].
AAGAGTACCCT: the binding signal in [1] was -0.409 z-score; in assay [2], 0.828 z-score; in [3], 0.248 z-score; in assay [4], 0.398 z-score; in [5], 0.224 z-score; in [6] it was 0.66 z-score. Further, the binding signal in [7] is 0.374 z-score; in assay [8] it was 0.116 z-score; in assay [9], 0.104 z-score.
For CGGTGTCTCCC, the binding signal is -0.108 z-score in assay [1]; -0.00286 z-score in [2]; 0.283 z-score in assay [3]; 0.0635 z-score in assay [4]; 0.211 z-score in assay [5]; -0.121 z-score in assay [6]. The binding signal in assay [7] was 0.143 z-score; in [8], -0.0512 z-score; in assay [9] it was 0.354 z-score.
As for GGAGAGCTCCT, the binding signal in assay [1] is -0.469 z-score; in assay [2], -1.71 z-score; in [3], -0.711 z-score; in assay [4] it was -1.01 z-score; in [5], -1.01 z-score; in assay [6] it was -1.17 z-score. Further, the binding signal in [7] was -1.06 z-score; in assay [8] it was -1.65 z-score; in assay [9], -1.07 z-score.
For CAAAGCCTCCC, the binding signal in assay [1] was -0.873 z-score; in assay [2] it was -0.992 z-score; in [3] it was -0.631 z-score; in [4], -0.874 z-score; in [5] it was -0.823 z-score; in [6] it was -0.859 z-score. The figures for the binding signal in assay [7], in assay [8] and in assay [9] were -0.707 z-score, -1.19 z-score and -0.839 z-score, respectively.
Turning to AAATTCATCCT, the binding signal was 0.0684 z-score in [1]; -0.972 z-score in assay [2]; -0.568 z-score in assay [3]; -0.664 z-score in assay [4]; -0.9 z-score in assay [5]; -0.972 z-score in [6]. Besides, the values for the binding signal in assay [7], in assay [8] and in assay [9] were -0.72 z-score, -1.11 z-score and -0.904 z-score, respectively.
GAAGGCATCCT: the binding signal is -0.848 z-score in [1]; -1.34 z-score in assay [2]; -0.851 z-score in assay [3]; -1.13 z-score in [4]; -1.21 z-score in [5]; -1.29 z-score in assay [6]. Also, the binding signal in [7] is -1.12 z-score; in assay [8], -1.72 z-score; in assay [9], -1.14 z-score.
Consider GAGTTTCTCCT, for which the binding signal in assay [1] was -0.323 z-score; in assay [2] it was -1.49 z-score; in [3] it was -0.546 z-score; in assay [4], -0.596 z-score; in [5], -0.78 z-score; in assay [6], -0.911 z-score. Besides, the results for the binding signal in assay [7], in assay [8] and in assay [9] were -0.855 z-score, -0.907 z-score and -0.692 z-score, respectively.
Turning to GGAGTCCTCCC, the binding signal in assay [1] was -0.114 z-score; in assay [2], -0.916 z-score; in assay [3] it was -0.266 z-score; in assay [4], -0.571 z-score; in assay [5] it was -0.463 z-score; in [6] it was -0.55 z-score. The results for the binding signal in [7], in [8] and in [9] were -0.535 z-score, -0.207 z-score and -0.576 z-score, respectively.
